How the values were obtained:
Assay in all cases: DAPPL (digital affinity profiling via proximity ligation, sequencing); 10 mM Tris-HCl pH 7.5, 50 mM NaCl, 1 mM DTT, 4% glycerol, room temperature, 30 min; GST-TFs on glutathione beads, 16-mer random dsDNA library, 0.1% formaldehyde crosslink after washing; high values mean tight binding
[1] = biological target: T1, FEV (Homo sapiens, UniProt Q99581 1-238); details: protein: recombinant; tags: N-terminal GST; dsDNA, one strand shown
T1 sequence: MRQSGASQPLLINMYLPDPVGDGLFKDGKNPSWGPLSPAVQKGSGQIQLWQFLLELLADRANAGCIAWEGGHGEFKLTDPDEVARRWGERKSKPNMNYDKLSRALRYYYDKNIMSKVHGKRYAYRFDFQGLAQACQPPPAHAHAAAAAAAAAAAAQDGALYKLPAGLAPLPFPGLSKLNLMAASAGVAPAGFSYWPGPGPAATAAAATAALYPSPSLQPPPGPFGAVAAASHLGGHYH
Outline: (§1)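 Sequencing on an Illumina NextSeq500 followed washing, crosslinking with 0.1% formaldehyde, proximity ligation (BsaI/T4 ligase, 1 h, 37 °C) and PCR amplification of pools that had been incubated for 30 min at room temperature with 200 nmole of a random double-stranded 16-mer DNA library in Tris/NaCl/DTT/glycerol buffer. Each pool held DNA-barcoded human transcription factors, expressed in yeast as GST fusions and captured on glutathione beads, plus a tag-only sample. Binding signal is a hexamer's read frequency for a factor divided by its frequency in the tag-only sample.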

[2] = biological target: ETV5 (Homo sapiens, UniProt P41161 1-510); details: protein: recombinant; tags: N-terminal GST; dsDNA, one strand shown
Outline: as §1

[3] = biological target: HSF1 (Homo sapiens, UniProt Q00613 1-529); details: protein: recombinant; tags: N-terminal GST; chain copies: 3; dsDNA, one strand shown
Outline: as §1

[4] = biological target: ELF4 (Homo sapiens, UniProt Q99607 1-663); details: protein: recombinant; tags: N-terminal GST; dsDNA, one strand shown
Outline: as §1

[5] = biological target: T2, ELF3 (Homo sapiens, UniProt P78545 1-371); details: protein: recombinant; tags: N-terminal GST; dsDNA, one strand shown
T2 sequence: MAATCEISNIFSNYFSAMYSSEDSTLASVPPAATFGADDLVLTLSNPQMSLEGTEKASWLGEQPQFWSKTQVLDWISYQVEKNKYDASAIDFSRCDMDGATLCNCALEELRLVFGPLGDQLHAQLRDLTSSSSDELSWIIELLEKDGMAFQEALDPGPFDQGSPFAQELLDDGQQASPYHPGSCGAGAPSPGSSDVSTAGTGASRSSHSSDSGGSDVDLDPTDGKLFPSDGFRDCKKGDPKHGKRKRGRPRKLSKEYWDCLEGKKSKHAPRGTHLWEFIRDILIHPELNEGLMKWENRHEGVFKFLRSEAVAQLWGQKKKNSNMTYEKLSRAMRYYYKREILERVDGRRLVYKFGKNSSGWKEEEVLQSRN
Outline: as §1

[6] = biological target: ETV1 (Homo sapiens, UniProt P50549 1-477); details: protein: recombinant; tags: N-terminal GST; dsDNA, one strand shown
Outline: as §1

[7] = biological target: T3, ETV3L (Homo sapiens, UniProt Q6ZN32 1-361); details: protein: recombinant; tags: N-terminal GST; dsDNA, one strand shown
T3 sequence: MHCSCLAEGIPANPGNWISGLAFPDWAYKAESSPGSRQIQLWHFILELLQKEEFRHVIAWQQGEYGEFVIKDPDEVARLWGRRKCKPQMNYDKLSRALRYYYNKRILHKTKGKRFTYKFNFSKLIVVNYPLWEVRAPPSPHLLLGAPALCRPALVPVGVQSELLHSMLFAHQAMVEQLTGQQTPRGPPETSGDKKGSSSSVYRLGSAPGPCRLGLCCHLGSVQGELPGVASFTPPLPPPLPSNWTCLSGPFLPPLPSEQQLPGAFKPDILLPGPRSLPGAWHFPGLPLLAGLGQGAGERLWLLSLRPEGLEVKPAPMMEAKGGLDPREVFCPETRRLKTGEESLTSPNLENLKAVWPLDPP
Outline: as §1

[8] = biological target: T4, ETS2 (Homo sapiens, UniProt P15036 1-469); details: protein: recombinant; tags: N-terminal GST; dsDNA, one strand shown
T4 sequence: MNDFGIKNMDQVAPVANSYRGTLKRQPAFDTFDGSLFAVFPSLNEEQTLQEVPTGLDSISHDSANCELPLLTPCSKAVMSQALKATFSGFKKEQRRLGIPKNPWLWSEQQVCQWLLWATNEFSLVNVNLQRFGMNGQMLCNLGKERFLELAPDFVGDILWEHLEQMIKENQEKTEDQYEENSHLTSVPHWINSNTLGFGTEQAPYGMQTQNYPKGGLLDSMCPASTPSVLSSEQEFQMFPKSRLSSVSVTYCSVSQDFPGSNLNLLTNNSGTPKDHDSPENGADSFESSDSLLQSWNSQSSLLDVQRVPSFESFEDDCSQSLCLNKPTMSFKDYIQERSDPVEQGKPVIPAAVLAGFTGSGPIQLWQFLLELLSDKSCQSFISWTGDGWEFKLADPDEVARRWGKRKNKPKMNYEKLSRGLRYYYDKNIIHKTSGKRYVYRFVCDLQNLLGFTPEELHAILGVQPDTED
Outline: as §1

[9] = biological target: T5, ETV7 (Homo sapiens, UniProt Q9Y603 1-341); details: protein: recombinant; tags: N-terminal GST; dsDNA, one strand shown
T5 sequence: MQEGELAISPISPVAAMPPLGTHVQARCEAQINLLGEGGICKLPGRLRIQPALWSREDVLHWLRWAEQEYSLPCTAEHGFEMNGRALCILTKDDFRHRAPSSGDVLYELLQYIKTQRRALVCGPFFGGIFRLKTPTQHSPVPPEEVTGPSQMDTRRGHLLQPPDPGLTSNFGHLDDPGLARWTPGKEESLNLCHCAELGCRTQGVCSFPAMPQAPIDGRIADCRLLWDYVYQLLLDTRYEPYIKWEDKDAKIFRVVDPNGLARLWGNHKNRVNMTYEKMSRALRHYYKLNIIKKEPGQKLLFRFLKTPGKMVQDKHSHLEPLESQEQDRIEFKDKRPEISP
Outline: as §1

[10] = biological target: ETV6 (Homo sapiens, UniProt P41212 1-452); details: protein: recombinant; tags: N-terminal GST; dsDNA, one strand shown
Outline: as §1

[11] = biological target: T6, ELK4 (Homo sapiens, UniProt P28324-2 1-405); details: protein: recombinant; tags: N-terminal GST; dsDNA, one strand shown
T6 sequence: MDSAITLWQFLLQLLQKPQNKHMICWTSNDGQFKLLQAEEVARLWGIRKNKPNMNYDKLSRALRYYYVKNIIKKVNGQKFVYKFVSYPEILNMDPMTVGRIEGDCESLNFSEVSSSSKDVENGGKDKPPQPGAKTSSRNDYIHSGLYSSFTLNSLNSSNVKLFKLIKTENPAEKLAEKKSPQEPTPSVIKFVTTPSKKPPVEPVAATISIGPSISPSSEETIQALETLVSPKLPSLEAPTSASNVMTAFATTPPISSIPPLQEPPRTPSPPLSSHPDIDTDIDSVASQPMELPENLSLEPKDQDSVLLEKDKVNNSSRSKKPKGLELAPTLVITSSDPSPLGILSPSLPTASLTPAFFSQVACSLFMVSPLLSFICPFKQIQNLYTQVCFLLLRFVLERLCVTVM
Outline: as §1

[12] = biological target: T7, ETV2 (Homo sapiens, UniProt O00321 1-342); details: protein: recombinant; tags: N-terminal GST; dsDNA, one strand shown
T7 sequence: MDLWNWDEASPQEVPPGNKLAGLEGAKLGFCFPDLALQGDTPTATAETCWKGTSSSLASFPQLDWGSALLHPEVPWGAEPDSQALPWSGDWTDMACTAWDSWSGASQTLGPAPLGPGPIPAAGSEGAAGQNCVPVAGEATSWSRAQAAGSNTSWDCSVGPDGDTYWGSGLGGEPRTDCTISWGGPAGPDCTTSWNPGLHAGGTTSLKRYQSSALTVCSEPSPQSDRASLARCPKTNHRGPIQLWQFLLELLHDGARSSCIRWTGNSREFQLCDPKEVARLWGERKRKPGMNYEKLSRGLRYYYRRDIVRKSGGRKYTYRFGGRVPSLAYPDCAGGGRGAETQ
Outline: as §1

[13] = biological target: CRX (Homo sapiens, UniProt O43186 1-299); details: protein: recombinant; tags: N-terminal GST; dsDNA, one strand shown
Outline: as §1

[14] = biological target: T8, ERF (Homo sapiens, UniProt P50548 1-548); details: protein: recombinant; tags: N-terminal GST; dsDNA, one strand shown
T8 sequence: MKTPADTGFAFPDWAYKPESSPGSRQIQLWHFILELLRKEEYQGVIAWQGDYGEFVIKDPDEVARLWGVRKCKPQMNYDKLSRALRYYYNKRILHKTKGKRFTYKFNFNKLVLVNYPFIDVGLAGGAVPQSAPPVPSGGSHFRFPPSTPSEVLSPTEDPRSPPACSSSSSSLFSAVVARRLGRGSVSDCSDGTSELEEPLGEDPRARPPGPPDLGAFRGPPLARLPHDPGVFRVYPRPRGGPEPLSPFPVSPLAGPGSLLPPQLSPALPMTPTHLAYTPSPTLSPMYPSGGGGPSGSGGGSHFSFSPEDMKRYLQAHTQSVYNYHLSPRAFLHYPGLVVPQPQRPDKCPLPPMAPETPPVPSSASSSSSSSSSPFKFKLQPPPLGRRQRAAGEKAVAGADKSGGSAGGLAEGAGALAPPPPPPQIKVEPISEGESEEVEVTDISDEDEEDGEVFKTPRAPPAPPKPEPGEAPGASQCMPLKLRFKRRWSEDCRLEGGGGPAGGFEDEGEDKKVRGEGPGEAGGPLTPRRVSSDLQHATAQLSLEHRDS
Outline: as §1

[15] = biological target: T9, SPDEF (Homo sapiens, UniProt O95238 1-335); details: protein: recombinant; tags: N-terminal GST; dsDNA, one strand shown
T9 sequence: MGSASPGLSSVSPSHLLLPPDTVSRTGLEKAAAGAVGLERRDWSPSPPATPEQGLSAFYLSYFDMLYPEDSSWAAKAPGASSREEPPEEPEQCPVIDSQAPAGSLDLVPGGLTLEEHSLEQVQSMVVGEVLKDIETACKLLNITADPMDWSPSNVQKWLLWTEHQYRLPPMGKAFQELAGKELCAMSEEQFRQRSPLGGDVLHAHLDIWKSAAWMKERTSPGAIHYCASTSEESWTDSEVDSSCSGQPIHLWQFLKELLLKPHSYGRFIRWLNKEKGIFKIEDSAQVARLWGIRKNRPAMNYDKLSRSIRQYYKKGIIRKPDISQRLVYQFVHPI
Outline: as §1

[16] = biological target: T10, ELF5 (Homo sapiens, UniProt Q9UKW6-2 1-255); details: protein: recombinant; tags: N-terminal GST; dsDNA, one strand shown
T10 sequence: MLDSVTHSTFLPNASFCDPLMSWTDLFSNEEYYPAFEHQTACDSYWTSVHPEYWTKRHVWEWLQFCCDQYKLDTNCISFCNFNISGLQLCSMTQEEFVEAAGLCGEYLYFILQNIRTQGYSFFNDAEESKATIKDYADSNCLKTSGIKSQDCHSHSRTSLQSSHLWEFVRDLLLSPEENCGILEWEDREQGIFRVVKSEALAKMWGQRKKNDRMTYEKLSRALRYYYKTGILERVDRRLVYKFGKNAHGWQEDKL
Outline: as §1

[17] = biological target: T11, ETV3 (Homo sapiens, UniProt P41162-2 1-143); details: protein: recombinant; tags: N-terminal GST; dsDNA, one strand shown
T11 sequence: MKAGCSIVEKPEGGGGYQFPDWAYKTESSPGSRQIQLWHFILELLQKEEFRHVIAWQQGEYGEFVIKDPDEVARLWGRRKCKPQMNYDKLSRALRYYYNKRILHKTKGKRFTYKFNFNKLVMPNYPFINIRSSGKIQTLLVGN
Outline: as §1

Sequence of ETV1 (P50549 whole entry): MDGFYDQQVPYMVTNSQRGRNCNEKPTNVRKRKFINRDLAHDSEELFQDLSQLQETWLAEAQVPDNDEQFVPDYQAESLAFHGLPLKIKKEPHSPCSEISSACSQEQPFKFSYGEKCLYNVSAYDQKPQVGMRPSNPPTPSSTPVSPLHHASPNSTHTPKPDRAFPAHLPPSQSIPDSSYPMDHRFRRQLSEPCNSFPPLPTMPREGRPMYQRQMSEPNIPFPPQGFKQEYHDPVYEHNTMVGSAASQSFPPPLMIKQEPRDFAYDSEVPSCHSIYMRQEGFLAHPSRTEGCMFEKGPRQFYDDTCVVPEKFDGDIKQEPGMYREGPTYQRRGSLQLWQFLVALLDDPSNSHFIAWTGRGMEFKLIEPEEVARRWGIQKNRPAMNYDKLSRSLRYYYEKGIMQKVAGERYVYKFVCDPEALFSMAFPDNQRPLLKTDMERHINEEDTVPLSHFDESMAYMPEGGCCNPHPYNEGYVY
Sequence of ETV5 (P41161 whole entry): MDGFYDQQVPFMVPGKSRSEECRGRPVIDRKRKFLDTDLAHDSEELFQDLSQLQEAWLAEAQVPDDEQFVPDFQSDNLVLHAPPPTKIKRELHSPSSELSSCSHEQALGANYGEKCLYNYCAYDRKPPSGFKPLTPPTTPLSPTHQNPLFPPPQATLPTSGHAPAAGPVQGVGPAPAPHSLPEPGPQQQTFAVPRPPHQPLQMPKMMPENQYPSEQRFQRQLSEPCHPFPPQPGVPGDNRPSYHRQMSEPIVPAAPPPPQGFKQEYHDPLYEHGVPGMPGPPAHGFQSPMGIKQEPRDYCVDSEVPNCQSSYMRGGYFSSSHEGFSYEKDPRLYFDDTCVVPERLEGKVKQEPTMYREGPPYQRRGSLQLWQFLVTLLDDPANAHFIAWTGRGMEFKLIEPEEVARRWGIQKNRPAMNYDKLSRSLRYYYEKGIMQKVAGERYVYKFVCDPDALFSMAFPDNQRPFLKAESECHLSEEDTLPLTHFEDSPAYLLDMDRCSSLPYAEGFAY
Sequence of ELF4 (Q99607 whole entry): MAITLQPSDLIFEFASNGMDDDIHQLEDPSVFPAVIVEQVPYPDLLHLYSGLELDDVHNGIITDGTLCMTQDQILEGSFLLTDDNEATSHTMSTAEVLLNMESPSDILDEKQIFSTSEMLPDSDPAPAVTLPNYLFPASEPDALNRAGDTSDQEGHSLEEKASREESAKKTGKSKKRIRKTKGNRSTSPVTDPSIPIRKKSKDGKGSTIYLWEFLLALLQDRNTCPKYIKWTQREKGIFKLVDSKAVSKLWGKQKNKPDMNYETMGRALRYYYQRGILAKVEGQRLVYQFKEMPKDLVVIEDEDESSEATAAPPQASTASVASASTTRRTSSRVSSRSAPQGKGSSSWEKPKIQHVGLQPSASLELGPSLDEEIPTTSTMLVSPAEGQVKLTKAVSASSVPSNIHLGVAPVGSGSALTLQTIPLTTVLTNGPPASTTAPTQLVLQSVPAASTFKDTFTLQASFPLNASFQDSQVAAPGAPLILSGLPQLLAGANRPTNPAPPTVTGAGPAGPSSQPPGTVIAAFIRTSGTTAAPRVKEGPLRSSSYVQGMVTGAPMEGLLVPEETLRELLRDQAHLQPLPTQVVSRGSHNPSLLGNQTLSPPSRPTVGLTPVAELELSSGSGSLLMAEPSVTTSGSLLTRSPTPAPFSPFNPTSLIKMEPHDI
Sequence of HSF1 (Q00613 whole entry): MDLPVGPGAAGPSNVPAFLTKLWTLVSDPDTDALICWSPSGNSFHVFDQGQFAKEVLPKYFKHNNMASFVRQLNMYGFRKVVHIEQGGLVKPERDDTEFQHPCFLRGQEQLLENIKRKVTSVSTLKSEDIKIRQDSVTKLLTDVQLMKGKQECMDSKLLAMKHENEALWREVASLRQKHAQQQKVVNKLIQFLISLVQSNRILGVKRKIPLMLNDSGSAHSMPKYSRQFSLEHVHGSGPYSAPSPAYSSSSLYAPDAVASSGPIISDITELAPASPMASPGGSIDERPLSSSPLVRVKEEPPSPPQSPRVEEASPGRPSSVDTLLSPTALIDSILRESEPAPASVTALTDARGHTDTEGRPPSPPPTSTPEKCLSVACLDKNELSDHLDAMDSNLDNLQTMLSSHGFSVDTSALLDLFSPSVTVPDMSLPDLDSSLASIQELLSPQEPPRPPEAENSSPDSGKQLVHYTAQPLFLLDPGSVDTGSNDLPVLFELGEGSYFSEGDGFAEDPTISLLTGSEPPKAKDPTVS
Sequence of ETV6 (P41212 whole entry): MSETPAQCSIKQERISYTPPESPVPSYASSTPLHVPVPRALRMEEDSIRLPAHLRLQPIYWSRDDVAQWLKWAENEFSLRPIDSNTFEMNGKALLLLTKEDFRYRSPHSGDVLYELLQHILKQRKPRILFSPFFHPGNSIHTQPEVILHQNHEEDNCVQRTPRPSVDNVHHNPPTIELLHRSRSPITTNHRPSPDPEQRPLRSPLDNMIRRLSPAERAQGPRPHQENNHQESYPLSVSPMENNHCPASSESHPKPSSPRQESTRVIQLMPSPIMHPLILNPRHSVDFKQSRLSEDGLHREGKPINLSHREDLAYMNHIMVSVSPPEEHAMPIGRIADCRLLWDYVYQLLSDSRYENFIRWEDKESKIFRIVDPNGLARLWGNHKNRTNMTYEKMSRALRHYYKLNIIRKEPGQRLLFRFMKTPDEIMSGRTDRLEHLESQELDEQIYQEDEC
Sequence of CRX (O43186 whole entry): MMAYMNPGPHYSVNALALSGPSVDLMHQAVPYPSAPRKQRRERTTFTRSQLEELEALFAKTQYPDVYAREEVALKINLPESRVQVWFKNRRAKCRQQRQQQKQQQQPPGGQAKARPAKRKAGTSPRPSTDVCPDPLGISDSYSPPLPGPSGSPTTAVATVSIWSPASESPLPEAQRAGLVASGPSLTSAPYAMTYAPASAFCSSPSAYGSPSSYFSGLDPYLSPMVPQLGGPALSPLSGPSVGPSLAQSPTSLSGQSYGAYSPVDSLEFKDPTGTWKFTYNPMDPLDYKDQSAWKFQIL

| Sequence | binding signal [1] | binding signal [2] | binding signal [3] | binding signal [4] | binding signal [5] | binding signal [6] | binding signal [7] | binding signal [8] | binding signal [9] | binding signal [10] | binding signal [11] | binding signal [12] | binding signal [13] | binding signal [14] | binding signal [15] | binding signal [16] | binding signal [17] |
| --- | --- | --- | --- | --- | --- | --- | --- | --- | --- | --- | --- | --- | --- | --- | --- | --- | --- |
| AATGGA | 1.09 fold enrichment (6-mer frequency, TF over GST control) | 1.05 fold enrichment (6-mer frequency, TF over GST control) | 1.12 fold enrichment (6-mer frequency, TF over GST control) | 1.08 fold enrichment (6-mer frequency, TF over GST control) | 1.05 fold enrichment (6-mer frequency, TF over GST control) | 1.07 fold enrichment (6-mer frequency, TF over GST control) | 1.08 fold enrichment (6-mer frequency, TF over GST control) | 1.09 fold enrichment (6-mer frequency, TF over GST control) | 1.03 fold enrichment (6-mer frequency, TF over GST control) | 1.12 fold enrichment (6-mer frequency, TF over GST control) | – | – | – | – | – | – | – |
| TTAGGT | – | 1.12 fold enrichment (6-mer frequency, TF over GST control) | 1.28 fold enrichment (6-mer frequency, TF over GST control) | 1.08 fold enrichment (6-mer frequency, TF over GST control) | 1.15 fold enrichment (6-mer frequency, TF over GST control) | 1.04 fold enrichment (6-mer frequency, TF over GST control) | – | 1.13 fold enrichment (6-mer frequency, TF over GST control) | 1.09 fold enrichment (6-mer frequency, TF over GST control) | 1.16 fold enrichment (6-mer frequency, TF over GST control) | 1.26 fold enrichment (6-mer frequency, TF over GST control) | 1 fold enrichment (6-mer frequency, TF over GST control) | 1.82 fold enrichment (6-mer frequency, TF over GST control) | 1.19 fold enrichment (6-mer frequency, TF over GST control) | 1.09 fold enrichment (6-mer frequency, TF over GST control) | 1.02 fold enrichment (6-mer frequency, TF over GST control) | 1.06 fold enrichment (6-mer frequency, TF over GST control) |
| ACGCCC | 1.12 fold enrichment (6-mer frequency, TF over GST control) | 1.16 fold enrichment (6-mer frequency, TF over GST control) | 1 fold enrichment (6-mer frequency, TF over GST control) | 1.2 fold enrichment (6-mer frequency, TF over GST control) | 1.06 fold enrichment (6-mer frequency, TF over GST control) | 1.16 fold enrichment (6-mer frequency, TF over GST control) | 1.17 fold enrichment (6-mer frequency, TF over GST control) | 1.12 fold enrichment (6-mer frequency, TF over GST control) | 1.03 fold enrichment (6-mer frequency, TF over GST control) | 1.13 fold enrichment (6-mer frequency, TF over GST control) | 1.18 fold enrichment (6-mer frequency, TF over GST control) | 1.05 fold enrichment (6-mer frequency, TF over GST control) | – | 1.24 fold enrichment (6-mer frequency, TF over GST control) | 1.07 fold enrichment (6-mer frequency, TF over GST control) | 1.05 fold enrichment (6-mer frequency, TF over GST control) | 1.15 fold enrichment (6-mer frequency, TF over GST control) |
